Bioassay records from PubChem BioAssay.
In the library only some 4.1% were active in any assay of this set; here they are far more common.
NALP1 yeast inh: inhibitors of NALP1 inflammasome in yeast; AID 2071; S. cerevisiae NALP1/ASC/caspase-1 growth, X-gal OD620, 72 h; hit rate 0.61% among 280,000; inhibition, % at 10 µM; in the data active means inhibition mostly above about 24%, no sharp cut-off; inactive means mostly below about 32%
NLRP3 yeast inh: inhibitors of NALP3 inflammasome in yeast | inhibition, % at 10 µM | Yeast reconstituted NLRP3/ASC/caspase-1, beta-gal luminescence, 24 h | hit rate 0.39% among 330,000 | AID 2825;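 active means inhibition of 50% or more; inactive means inhibition below 50%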
tim10-1 inh: growth inhibitors of tim10-1 mutant yeast | inhibition, % at 20 µM | hit rate 2.2% among 330,000 | S. cerevisiae tim10-1 ts strain growth, BacTiter-Glo, 24 h;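 active means inhibition of at least 40%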;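 further: mutant grown at 25 °C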
tim23-1 inh: growth inhibitors of tim23-1 mutant yeast. AID 463212. S. cerevisiae tim23-1 growth, BacTiter-Glo luminescence, 24 h. hit rate 1.3% among 330,000. inhibition, % at 20 µM;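 active means growth inhibition of the mutant yeast at or above 50%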;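 further: temperature-sensitive mutant grown at 25 °C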
TIM10 inh: inhibits growth of TIM10 yeast strain; S. cerevisiae TIM10 strain growth, BacTiter-Glo luminescence, 24 h; inhibition, % at 10 µM; hit rate 1.4% among 330,000; AID 463195;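 active means inhibition of 40% or more at the single tested concentration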;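 further: wild-type TIM10 isogenic control strain grown at permissive 25 °C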
PfHsp90 set2: growth inhibition of yeast expressing Plasmodium Hsp90 | AID 504621 | S. cerevisiae expressing PfHsp90, BacTiter-Glo ATP, 48 h; yeast lacking PDR1 and PDR3 efflux regulators | hit rate 0.32% among 310,000 | inhibition, % at 9.4 µM;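 active means every replicate shows inhibition above about 80%, whatever the replicate mean, limit read from the data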
tim10-1 conf: confirmation of tim10-1 mutant yeast growth inhibitors; hit rate 56% among 7,400; inhibition, % at 20 µM; shares compounds with tim10-1 inh; S. cerevisiae tim10-1 ts strain growth, BacTiter-Glo, 24 h;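 active means inhibition of yeast growth at or above a set limit in either of two repeat tests at 20 µM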;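 further: tim10-1 mutant grown at permissive 25 °C to find synthetic lethal compounds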
tim10 confirm: confirmation of TIM10 yeast growth inhibitors; shares compounds with TIM10 inh; S. cerevisiae tim10 strain growth, BacTiter-Glo luminescence, 24 h; inhibition, % at 10 µM; hit rate 63% among 4,600;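 active means inhibition of yeast growth at or above a set limit in either of two replicates at 10 µM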; further: this counterscreen used the strain with wild-type TIM10
tim23-1 conf: tim23-1 yeast growth inhibition, confirmed; shares compounds with tim23-1 inh; inhibition, % at 20 µM; hit rate 83% among 4,400; S. cerevisiae tim23-1 growth, BacTiter-Glo luminescence, 24 h;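 active means inhibition above about 39% in either of two replicate wells at 20 µM, limit read from the data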;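 further: temperature-sensitive tim23-1 mutant grown at 25 °C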
Large screens that a line does not name were inactive (follow-up assays come after a bar, where shown).

CCCSc1ncnc2[nH]ncc12	none (no result: NALP1 yeast inh, NLRP3 yeast inh, tim10-1 inh, tim23-1 inh, TIM10 inh)
Cc1ccc(S(=O)(=O)c2c(C)nn(C(C)(C)C)c2OC(=O)c2ccc(Br)o2)cc1	tim10-1 inh 50, tim23-1 inh 70, TIM10 inh 42 | tim10-1 conf 37 | tim10 confirm 35 | tim23-1 conf 49
COc1ccc(SN=C2C(C)=CC(=O)C=C2C)cc1	tim10-1 inh 70.9, tim23-1 inh 75.0, TIM10 inh 91.3, PfHsp90 set2 91.2 | tim10-1 conf 73.0 | tim10 confirm 96.4 | tim23-1 conf 74.5
CC1(C(=O)N2CCN(Cc3ccccc3Cl)CC2)CC1(Cl)Cl (centres undefined)	none
CCOc1cccc(/C=C(\C#N)C(=O)NC2CC2)c1	tim10-1 inh 42, tim23-1 inh 77, TIM10 inh 51 (no result: NALP1 yeast inh) | tim10-1 conf 51 | tim10 confirm 51 | tim23-1 conf 62
O=[N+]([O-])c1cc(-c2ncccn2)c([N+](=O)[O-])s1	tim10-1 inh 88, tim23-1 inh 51, TIM10 inh 91 | tim10-1 conf 84 | tim10 confirm 99 | tim23-1 conf 92
O=C(Nc1ncc(Cc2cccc(Cl)c2Cl)s1)C1CCCO1 (centres undefined)	none
N#C/C(=C\c1ccccc1Br)C(=O)NC1CC1	tim10-1 inh 54, tim23-1 inh 84, TIM10 inh 67 | tim10-1 conf 60 | tim10 confirm 83 | tim23-1 conf 82
CCOC(=O)c1ccc(NC(=S)NC(=O)C2CCCC2)cc1	tim10-1 inh 47.6, tim23-1 inh 58.5, TIM10 inh 40.7 | tim10-1 conf 36.0 | tim10 confirm 52.5 | tim23-1 conf 44.3
Fc1c(F)c(F)c(N/N=C/c2c[nH]c3ccccc23)c(F)c1F	tim10-1 inh 59, tim23-1 inh 80, TIM10 inh 61 | tim10-1 conf 55 | tim10 confirm inactive | tim23-1 conf 43
NNc1nc(-c2ccccc2Cl)c2cc(Br)ccc2n1	tim10-1 inh 49, tim23-1 inh 57, TIM10 inh 41 | tim10-1 conf 37 | tim10 confirm 30 | tim23-1 conf 43
CCCC(=O)Nc1ccc(N2CCCCC2)cc1	none
COc1ccc(C(=O)c2c(C(F)(F)F)oc3c2C(=O)c2ccccc2C3=O)cc1OC	tim10-1 inh 52, tim23-1 inh 67 | tim10-1 conf 40 | tim23-1 conf 68
O=C(CSC(=S)N1CCCC1)c1cc(Br)cc(Br)c1O	tim10-1 inh 58, tim23-1 inh 52, TIM10 inh 57 (no result: PfHsp90 set2) | tim10-1 conf 46 | tim10 confirm 48 | tim23-1 conf 66
CCCC(=O)NC(=S)Nc1cccc(C(C)=O)c1	none
COCCNC(=O)/C(C#N)=C/c1ccccc1Br	tim10-1 inh 72, tim23-1 inh 79, TIM10 inh 76 | tim10-1 conf 74 | tim10 confirm 68 | tim23-1 conf 77
CCCN1C(C)C(C(=O)OCC)=CN(Cc2ccc(Br)cc2)S1(=O)=O (centres undefined)	none (no result: NALP1 yeast inh, NLRP3 yeast inh)
CC(=O)c1cccc(NC(=O)CSc2nc(=O)n(CCN3CCOCC3)c3c2CCCC3)c1	none (no result: NALP1 yeast inh)
COc1ccc(NC(=O)c2cc(-c3ccco3)nc3ccccc23)cc1	none (no result: NALP1 yeast inh)
CC(=O)c1c(C)[nH]c(C(=O)NCCc2c[nH]c3ccccc23)c1C	none
N/C(=N\OC(=O)c1cccc(Br)c1)c1ccccc1	tim10-1 inh 66, tim23-1 inh 83, TIM10 inh 83 | tim10-1 conf 58 | tim10 confirm 86 | tim23-1 conf 73
Cc1cccn2c(=O)c(C=O)c(N3CCCCCC3)nc12	tim10-1 inh 46.4, tim23-1 inh 57.6 | tim10-1 conf 43.4 | tim23-1 conf 45.5
Cc1sc2ccccc2c1CNC[C@H]1O[C@@H](n2cnc(C(N)=O)n2)[C@H](O)[C@@H]1O	none (no result: NALP1 yeast inh, NLRP3 yeast inh, tim10-1 inh, tim23-1 inh, TIM10 inh)
CCOC(=O)c1cc(CC)sc1NC(=O)c1cc(OCC)c(OCC)c(OCC)c1	none (no result: PfHsp90 set2)
Cc1nn(C)c(C)c1NS(=O)(=O)c1ccccc1Cl	none (no result: NALP1 yeast inh)
CNC(=O)c1ccsc1NC(=O)c1ccccc1	none
CC(=O)Nc1cn(-c2ccccc2)nc1-c1ccccc1	none
O=C(/C=C/c1ccco1)Nc1ccccc1N1CCCCC1	tim10-1 inh 61, TIM10 inh 54 (no result: PfHsp90 set2) | tim10-1 conf 58 | tim10 confirm 50
CCc1nn(C(CC)C(=O)NCc2cccc(OC)c2OC)c(=O)c2cc3occc3n12 (centres undefined)	none
O=C(Nc1ccc(F)c(F)c1)C1=COCCO1	none (no result: NALP1 yeast inh)
CC1=CC(=O)C=C(C)C1=NOc1ccc([N+](=O)[O-])cc1	tim10-1 inh 62.0, tim23-1 inh 56.8, TIM10 inh 46.7 | tim10-1 conf 65.5 | tim10 confirm 38.0 | tim23-1 conf 69.2
CC(=O)c1ccc(NC(=O)COC(=O)CC2CC3CCC2C3)cc1 (centres undefined)	none (no result: NALP1 yeast inh)
CC(C)N=c1scc(-c2ccco2)n1/N=C/c1ccc(O)c(O)c1	tim10-1 inh 47.1, tim23-1 inh 54.4 | tim10-1 conf inactive | tim23-1 conf 60.0
